Compound activity (PubChem)
The list is not random: actives were taken first. Their share in the collection is about 4.4%.
IL1B cytotox: HUVEC cytotoxicity counter-screen, IL-1B stimulated; HUVEC cell count loss, Hoechst imaging; cell count reduction, % at 2 µM; AID 845; actives 0.41% (n = 94,000);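 active = cell count reduction more than 3 SD above the screen-wide mean, cut at about 70% in these data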;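 also: normalized per plate to untreated control cells as the no-loss baseline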
NFkB transloc pot: enhances IL-1B driven NFkB nuclear translocation; HUVEC IL-1B NFkB p65 nuclear translocation imaging; activation, % at 2 µM; actives 0.3% (n = 94,000); AID 819;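 active = activation above 40%, about the mean plus 3 SD, also judged a hit on visual image review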;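 also: percent activation is computed from the nuclear over cytoplasmic p65 intensity ratio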
Cav3 T inh: inhibitors of human Cav3.2 T-type calcium channel; O95180; AID 449739; actives 4% (n = 100,000); Cav3.2-expressing cells, Fluo-4 calcium fluorescence FDSS; active compounds read low; B-score at 10 µM;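 active = single-dose well whose peak fluorescence ratio is a statistical outlier from its plate by either plate-standardised score or position-corrected B-score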
NFkB transloc inh: blocks IL-1B driven NFkB nuclear translocation in HUVEC cells. HUVEC IL-1B NFkB p65 nuclear translocation imaging. inhibition, % at 2 µM. actives 0.43% (n = 94,000). AID 796;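 active = inhibition above about 30% together with a positive call from visual inspection of the well image, limit read from the data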;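 also: nuclear over cytoplasmic p65 intensity ratio measured by imaging; 0% = IL-1B stimulated DMSO wells and 100% = unstimulated DMSO wells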
An asterisk follows results filed as active; nt = not tested or not shown.

SMILES | IL1B cytotox | NFkB transloc pot | Cav3 T inh | NFkB transloc inh
Cc1cc(N2CCN(C(=O)c3ccco3)CC2)n2ncc(-c3ccccc3)c2n1 | -55 | 12 | 2.6 | -12
CCCOc1ccc(Br)cc1/C=N/O | 2 | -1 | -4.9* | 1
O=C(CN1C(=O)c2ccccc2C1=O)Nc1cccc2cccnc12 | 10 | -9 | -11* | 9
O=C(CN(C1CC1)S(=O)(=O)c1ccc(S(=O)(=O)NC2CCCCC2)cc1)Nc1ccccc1 | 0 | -11 | -12* | 11
COc1ccccc1N(C(=O)CNS(=O)(=O)c1ccccc1)C(C(=O)NCc1ccco1)C(C)C (stereo not drawn) | 9 | 4 | -0.023 | -4
CCOC(=O)c1cnc(SCc2cccc(C)c2)nc1N | -5 | 5 | -4.9* | -5
COc1ccc(N2CCN(C(=O)COc3ccc4ccccc4c3)CC2)cc1 | -32 | 13 | -0.14 | -13
CC1CCCN(C(=O)c2ccc3c(=O)n(Cc4ccc5c(c4)OCO5)c(=S)[nH]c3c2)C1 (stereo not drawn) | -1 | -4 | -5.3* | 4
CCC(C(=O)NCc1ccco1)N(C(=O)CNS(=O)(=O)c1ccccc1)C1CCCCC1 (stereo not drawn) | -3 | 9 | 0.4 | -9
CC(C)CCNC(=O)C12CN(Cc3ccccc3)CC1C(c1cccc([N+](=O)[O-])c1)=NO2 (stereo not drawn) | -26 | 0 | -4.7* | 0
Cc1nn2c(N3CCN(C(=O)c4ccco4)CC3)cc(C(C)(C)C)nc2c1-c1ccccc1 | -12 | -2 | -6.7* | 2
O=C(CCC1CCCC1)c1c(O)c2ccccc2oc1=O | -2 | -5 | -8* | 5
CSc1nc2sc3c(c2c(=O)n1C)CCC(C)C3 (stereo not drawn) | -30 | 2 | -2.6 | -2
Cn1ncc(C#N)c1/N=C/N(Cc1ccccc1)Cc1ccccc1 | 10 | 13 | -8.4* | -12
O=C(NNC(=S)NC(=O)c1ccccc1[N+](=O)[O-])c1ccccc1[N+](=O)[O-] | 12 | 31 | -0.19 | -31
Cc1nc(NS(=O)(=O)c2ccc(Br)cc2)c2c3c(sc2n1)CCC3 | 13 | 0 | -4.6* | 0
CS(=O)(=O)N(CC(=O)N/N=C/c1cc([N+](=O)[O-])ccc1Cl)c1ccccc1 | 4 | 15 | nt | -15
COC(=O)[C@@]1(Cc2ccc(OC)cc2)[C@H]2c3cc(C(=O)N4CCCC4)n(Cc4c(CO)[nH]cc(C)c4=O)c3C[C@H]2CN1C(=O)c1ccccc1 | nt | nt | 0.52 | nt
CC(NC(=O)c1ccco1)c1cccc2ccccc12 (stereo not drawn) | 78* | -98 | 0.44 | 98*
O=C(CCCN1C(=O)c2ccccc2C1=O)NC1CCCCCC1 | -14 | -7 | 0.065 | 7
COCCn1c(C)cc(C(=O)COC(=O)c2c(C)nn(Cc3ccccc3)c2C)c1C | -22 | 33 | -5.9* | -33
O=C(c1cc2ccccc2o1)N1CCN(c2ccccc2Cl)CC1 | 93* | -18 | -2.6 | 18
CC/C(=C\C(=O)c1ccncc1)Nc1ccc(Br)cc1 | 7 | -5 | -1.1 | 5
Cc1ccc(N2CCN(C(=O)c3ccccc3)CC2)c(C)c1 | -49 | 31 | -0.99 | -31
CC(=O)Nc1c(O)nc(SCC(=O)Nc2ccc(C(C)=O)cc2)[nH]c1=O | -7 | 39 | 0.54 | -39
SMILES | IL1B cytotox | NFkB transloc pot | Cav3 T inh | NFkB transloc inh
Cc1ccc2[nH]c(=O)c(CN(CCc3ccccc3)Cc3nnnn3CC3CCCO3)cc2c1 (stereo not drawn) | -8 | -10 | -3.6* | 10
Cc1cccc(NS(=O)(=O)c2ccc3c(c2)OCCO3)c1 | -79 | 21 | -0.73 | -21
Cc1ccc(CCNC(=O)C2CC(c3ccccc3C(F)(F)F)=NO2)cc1 (stereo not drawn) | nt | nt | -1.7 | nt
NC(=O)c1ccccc1N | nt | nt | 0.72 | nt
COc1ccc(CCCc2nnc(SCC(=O)Nc3cc(C)c(C)cc3Br)o2)cc1 | -14 | 0 | -5.1* | 0
O=C1c2[nH]nc(-c3ccccc3O)c2C(c2ccc(F)cc2)N1Cc1ccco1 (stereo not drawn) | 20 | 5 | -4.5* | -5
CCOc1ccccc1NC(=O)Cn1nnc(-c2ccc(OCC)c(OCC)c2)n1 | -16 | 15 | nt | -15
Cc1ccc(Cl)cc1N1CCN(C(c2cccnc2)c2nnnn2C2CCCCC2)CC1 (stereo not drawn) | 28 | -7 | -5* | 7
O=C1S/C(=C\c2ccc(N3CCOCC3)o2)C(=O)N1Cc1c(F)cccc1Cl | -25 | -12 | -5.7* | 12
Cc1ccccc1N(CC(=O)N/N=C/c1ccc(F)cc1)C(=O)c1ccccc1 | -2 | 4 | -5.6* | -4
COC(=O)Nc1ccc2ncn(C)c(=O)c2c1 | 10 | 14 | -1.1 | -14
CCCc1nnc(SCc2ccc(C(=O)OC)o2)n1N | 1 | 2 | 0.28 | -2
CC1C(=O)CC(c2ccco2)NC1c1ccco1 (stereo not drawn) | -14 | 4 | 0.49 | -4
CCOC(=O)Cc1csc(NC(=O)CSc2nnnn2-c2ccc(CC)cc2)n1 | -2 | -6 | -5.4* | 6
CC1(C)CC(=O)c2c(nc(SCC(=O)Nc3nsc(-c4ccccc4)n3)c(C#N)c2-c2ccccc2)C1 | -18 | -6 | -2.4* | 6
O=C(Nn1nnnc1Nc1ccccc1)C12CC3CC(CC(C3)C1)C2 | nt | nt | -2.3 | nt
O=C(Nc1nnc(-c2ccc3c(c2)CCCC3)o1)c1ccccc1 | -83 | 4 | -5.6* | -4
COc1ccc(S(=O)(=O)Nc2nc3n(n2)C(c2ccc(Cl)cc2)CC(=O)N3)cc1 (stereo not drawn) | -6 | 15 | nt | -15
Cc1ccc(NCc2nnc(SCC(=O)Nc3ncc(C)s3)n2CC2CCCO2)c(C)c1 (stereo not drawn) | -43 | 13 | -4.5* | -13
CN1CC(=O)NC1=NC(=O)C12CC3CC(CC(C3)C1)C2 | 18 | 5 | 0.019 | -6
O=C(CSc1ccc2nnc(-c3ccc(F)cc3)n2n1)N1CCOCC1 | 6 | -6 | 1.8 | 6
COC(=O)C1=C(CN2CCc3ccccc32)NC(=O)NC1c1cc(C)ccc1C (stereo not drawn) | -1 | 6 | nt | -6
CCCCN(CC)C(=O)c1ccc(Cl)c(Cl)c1 | -10 | 12 | -2.7 | -12
Cc1ccc(C)c(NC(=O)c2nc(-c3ccccc3)n(-c3ccccc3)n2)c1 | -6 | 13 | -5.8* | -13
COc1ccc(-c2c([C@H]3[C@H]4C=CC[C@@H](C)[C@@H]4C(=O)N3Cc3ccccc3)ccc3ccccc23)cc1OC | nt | nt | -1.4 | nt
SMILES | IL1B cytotox | NFkB transloc pot | Cav3 T inh | NFkB transloc inh
Cc1ccc(C)c(NC(=O)C2CC(O)CN2C(=O)OC(C)(C)C)c1 (stereo not drawn) | -13 | 11 | 0.051 | -9
O=S(=O)(Cc1ccccc1)N1CCc2ccccc21 | -38 | 10 | -2.2 | -10
CCC(c1nnnn1C(C)(C)C)N1CCN(c2cc(Cl)ccc2C)CC1 (stereo not drawn) | -10 | 11 | -3.8* | -11
O=C1COc2ccc(C(=O)c3ccccc3)cc2CN1 | -45 | 5 | 0.07 | -5
O=C(COc1ccc(Br)cc1)NCc1ccccn1 | -12 | 41* | -0.1 | -41
Cc1cc(O)c(C(C)C)cc1NC(=O)c1ccc(Cl)cc1 | -35 | -5 | -6.3* | 5
Cc1nc2cc(-c3cccc(F)c3)nn2c(C)c1CCC(=O)NC(C)CCc1ccco1 (stereo not drawn) | 2 | 1 | -5.5* | -1
N#Cc1ccc(CSc2nnc(COc3ccccc3)n2-c2ccccc2)cc1 | -2 | -15 | -0.76 | -8
